Records with an inconclusive call do not appear. The source made the active and inactive calls. Unless noted, calls come from the whole dose curve; as a rule, active = well fitted curve in the direction sought with a large enough effect in the repeat runs; inconclusive = weak or mixed curves; inactive = no such curve, though single readings can be large; an effect the other way counts as inactive or inconclusive.
What was measured:
[1] = A CellTox Green Cytotoxicity Assay to monitor cytotoxicity in HepG2 cells - 8 hour (AID 1224890); note: nearly all actives have a fitted effect of over 45% in size
Summary of the method: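 Continuous culture of HepG2 cells with a membrane-impermeant DNA dye; rising fluorescence marks dead cells. Compound exposure lasted up to 40 h at 37 C, with reads every 8 h from 0 h.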

[2] = qHTS assay to identify small molecule antagonists of the estrogen receptor alpha (ER-alpha) signaling pathway using the BG1 cell line in the presence of 0.1 nM 17-beta-estradiol - cell viability counter screen (AID 1259241); note: nearly all actives have a fitted effect of over 40% in size
Summary of the method: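 Cytotoxicity counter-screen: live-cell protease activity measured by fluorescence (30 min reagent step) in the same wells. Cells were VM7Luc4E2 with endogenous ER-alpha and ERE-driven luciferase, treated 22 hr at 37C alongside 0.1 nM 17beta-estradiol final.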

[3] = qHTS assay to identify small molecule antagonists of the androgen receptor (AR) signaling pathway using the MDA cell line in the presence of 0.5 nM R1881 - cell viability counter screen (AID 1259242); note: nearly all actives have a fitted effect of over 45% in size
Summary of the method: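 Fluorescence from CellTiter-Fluor, which reports protease activity of live cells, was read 30 min after reagent addition to MDA-kb2 cells that had been incubated 16 hr with compound and 0.5 nM R1881.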

[4] = molecular target: Androgen receptor (Homo sapiens) (UniProt P10275); assay: qHTS assay to identify small molecule antagonists of the androgen receptor (AR) signaling pathway using the MDA cell line in the presence of 0.5 nM R1881 (AID 1259243); note: nearly all actives have a fitted effect of over 50% in size; note: potency is the fitted concentration of half-maximal effect
Summary of the method: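 Inhibition of R1881 (0.5 nM final) induced reporter signal was measured in human MDA-kb2 cells; note the MMTV promoter also responds to GR. Exposure lasted 16 hr at 37C.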

[5] = molecular target: Estrogen receptor (Homo sapiens) (UniProt P03372); assay: qHTS assay to identify small molecule antagonists of the estrogen receptor alpha (ER-alpha) signaling pathway using the BG1 cell line in the presence of 0.1 nM 17-beta-estradiol (AID 1259244); note: nearly all actives have a fitted effect of over 50% in size; note: potency is the fitted concentration of half-maximal effect
Summary of the method: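 Quantitative high-throughput screen in VM7Luc4E2 cells: compound plus 0.1 nM E2 (final), 22 h, 37C, 5% CO2; ONE-Glo added, 30 min room temperature, luminescence measured.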

[6] = qHTS assay to identify small molecule HDAC inhibitors (AID 1259364); note: nearly all actives have a fitted effect of over 45% in size; note: potency is the fitted concentration of half-maximal effect
Summary of the method: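 Endogenous HDAC class I/II activity was measured in wild-type HCT-116 cells by HDAC-Glo luminescence after 2 h compound treatment.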

[7] = qHTS assay to identify small molecule HDAC inhibitors - cell viability counter screen (AID 1259365); note: series mostly up to about 92 µM; nearly all actives have a fitted effect of over 50% in size
Summary of the method: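 CellTiter-Glo luminescence (30 min, room temperature) reported viability after a 2 h compound exposure at 37 C. Cells: wild-type HCT-116, 1,500 per well, seeded the night before.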

[8] = qHTS assay to identify small molecule agonists of the sonic hedgehog signaling (Shh) pathway - cell viability counter screen (AID 1259366); note: nearly all actives have a fitted effect of over 50% in size
Summary of the method: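 Cytotoxicity counter screen: CellTiter-Fluor reagent added after 23 h compound exposure, then 1 h at 37C and fluorescence read. Cells were 3T3 Gli1-Luc, seeded 2,000 per well and dosed 4 h post-plating.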

[9] = qHTS assay to identify small molecule antagonists of the sonic hedgehog signaling (Shh) pathway - cell viability counter screen (AID 1259367); note: nearly all actives have a fitted effect of over 55% in size
Summary of the method: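 After a 4 hr settling period, 3T3 Gli1-Luc cells were treated with DMSO-dissolved chemicals and conditioned medium, kept 24 hr at 37C in 5% CO2, and assayed for viability by CellTiter-Fluor fluorescence following 1 hr reagent incubation.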

[10] = qHTS assay to identify small molecule agonists of the sonic hedgehog signaling (Shh) pathway (AID 1259368; calls by dose curve;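 note: NIH/3T3-derived 3T3Gli1-Luc cells carrying a stable Gli1-driven firefly luciferase reporter; series mostly up to about 92 µM; nearly all actives have a fitted effect of over 15% in size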)
Summary of the method: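 Luminescent signal was taken as a measure of Gli1-controlled luciferase expression in stably transfected NIH/3T3-derived cells that had been treated for 24 hr with compounds delivered in DMSO.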

[11] = molecular target: Estrogen receptor beta (Homo sapiens) (UniProt Q92731); assay: qHTS assay to identify small molecule agonists of the estrogen receptor beta (ER-beta) signaling pathway (AID 1259377; active = well fitted activation curve with a large enough effect in the signal ratio in the repeat runs, not every such curve was filed as active; the % refers to the signal ratio)
Summary of the method: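 Ratiometric beta-lactamase FRET read-out came after 2 h substrate loading at room temperature. It followed 16 h compound treatment at 37C of GripTite HEK293T cells carrying a UAS-bla reporter, plated in 2% charcoal-stripped FBS medium.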

[12] = qHTS assay to identify small molecule agonists of the androgen receptor (AR) signaling pathway in the presence of an antagonist - cell viability counter screen (AID 1259379);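 note: MDA-kb2 human breast cancer cells carrying an MMTV luciferase reporter; series mostly up to about 92 µM; nearly all actives have a fitted effect of over 25% in size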
Summary of the method: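 In MDA-kb2 cells (human breast carcinoma, MMTV-luciferase), compounds at 15 concentrations plus 3.0uM nilutamide; 16 hr, 37C, 0% CO2; CellTiter-Fluor fluorescence read for viability.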

[13] = qHTS assay to identify small molecule agonists of the estrogen receptor beta (ER-beta) signaling pathway - cell viability counter screen (AID 1259380); note: nearly all actives have a fitted effect of over 30% in size; note: potency is the fitted concentration of half-maximal effect
Summary of the method: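 Viability of ER-beta-UAS-bla HEK293T cells was determined by CellTiter-Glo luminescence following 16 hr treatment with test compounds at 37C.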

[14] = qHTS assay to identify small molecule antagonists of the estrogen receptor beta (ER-beta) signaling pathway - cell viability counter screen (AID 1259382); note: series mostly up to about 92 µM; nearly all actives have a fitted effect of over 55% in size
Summary of the method: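 Tox21 10K library tested in qHTS format on ER-beta-bla HEK293T cells stimulated with 1nM E2; 16 hr treatment at 37C. Same-well CellTiter-Glo luminescence served as the cell viability measure.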

[15] = molecular target: Estrogen receptor (Homo sapiens) (UniProt P03372); assay: qHTS assay to identify small molecule agonists of the estrogen receptor alpha (ER-alpha) signaling pathway in the presence of an antagonist (AID 1259383; calls by dose curve; note: top concentration of the series differs between compounds; nearly all actives have a fitted effect of over 15% in size)
Summary of the method: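 In VM7Luc4E2 cells, 4,000 per well, compounds at 15 concentrations were co-incubated 22hr at 37C with 10.0nM final ICI-182,780. Luminescence from the stably transfected 4×ERE-luciferase reporter was recorded 30min after ONE-Glo addition.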

[16] = qHTS assay to identify small molecule agonists or antagonists of the thyroid stimulating hormone receptor (TSHR) signaling pathway - wild type cell line counter screen (AID 1259384; calls by dose curve)
Summary of the method: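 Wild-type HEK293 cells were plated 18 h at 37 C/5% CO2, pin-dosed with compound plus Ro20-1724 medium, held 30 min at room temperature, then given cAMP-d2 and anti-cAMP-cryptate; fluorescence was read after 1 h. Fifteen concentrations, triplicate.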

[17] = qHTS assay to identify small molecule antagonists of the sonic hedgehog signaling (Shh) pathway (AID 1259369; calls by dose curve; note: nearly all actives have a fitted effect of over 45% in size; note: potency is the fitted concentration of half-maximal effect)
Summary of the method: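 Screening used 3T3Gli1-Luc cells at 2,000 per well, compounds delivered in DMSO, and conditioned medium as agonist stimulus; plates incubated 24hr at 37 C and 5% CO2 before a 30min luciferase step.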

[18] = molecular target: Androgen receptor (Homo sapiens) (UniProt P10275); assay: qHTS assay to identify small molecule agonists of the androgen receptor (AR) signaling pathway in the presence of an antagonist (AID 1259381; calls by dose curve; note: nearly all actives have a fitted effect of over 15% in size)
Summary of the method: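 Here, 15-concentration compound series were pin-transferred onto MDA-kb2 MMTV-luciferase cells already dosed with nilutamide (3.0uM final). After 16hr at 37C, ONE-Glo was added and luminescence read 30min later at room temperature.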

[19] = molecular target: Estrogen receptor beta (Homo sapiens) (UniProt Q92731); assay: qHTS assay to identify small molecule antagonists of the estrogen receptor beta (ER-beta) signaling pathway (AID 1259378; active = well fitted inhibition curve with a large enough effect in the signal ratio in the repeat runs, not every such curve was filed as active; the % refers to the signal ratio; note: potency is the fitted concentration of half-maximal effect)
Summary of the method: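 ER-beta-UAS-bla HEK293T (GripTite) cells in 2% charcoal-stripped FBS medium were preincubated 6 hr at 37C, dosed with compound, then stimulated with 1 nM E2 (final) for 16 hr; beta-lactamase reporter read by B/G FRET fluorescence after 2 hr substrate loading.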

[20] = qHTS assay to identify small molecule phospholipidosis (PLD) inducers (AID 1259344; active = well fitted curve in the direction sought with a large enough effect; an effect the other way counts as inactive or inconclusive)
Summary of the method: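 HepG2 cells grown on collagen I take up LipidTOX Red while exposed to compound for 24 h; after fixation they are imaged at 20x and pit metrics are extracted.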
% is set by controls: 0 for no effect and ±100 for the full control effect.

Estrogen receptor (Homo sapiens), sequence (P03372 whole entry, looked up): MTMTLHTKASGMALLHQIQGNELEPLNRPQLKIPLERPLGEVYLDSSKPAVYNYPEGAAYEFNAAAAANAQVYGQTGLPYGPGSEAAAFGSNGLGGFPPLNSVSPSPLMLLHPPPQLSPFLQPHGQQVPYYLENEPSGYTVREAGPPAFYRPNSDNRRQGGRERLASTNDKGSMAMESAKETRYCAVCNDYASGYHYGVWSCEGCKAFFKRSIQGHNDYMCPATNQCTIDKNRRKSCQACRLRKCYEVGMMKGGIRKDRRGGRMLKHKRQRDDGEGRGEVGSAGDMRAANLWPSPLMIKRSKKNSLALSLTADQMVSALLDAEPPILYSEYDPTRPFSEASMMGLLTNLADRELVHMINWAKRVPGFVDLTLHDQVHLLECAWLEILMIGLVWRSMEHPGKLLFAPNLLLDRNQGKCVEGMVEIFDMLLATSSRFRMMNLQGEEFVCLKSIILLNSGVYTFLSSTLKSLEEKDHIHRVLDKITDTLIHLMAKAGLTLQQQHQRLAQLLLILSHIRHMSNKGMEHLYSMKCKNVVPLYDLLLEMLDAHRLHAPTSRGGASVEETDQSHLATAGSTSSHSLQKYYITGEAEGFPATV
Androgen receptor (Homo sapiens), sequence (P10275 whole entry, looked up): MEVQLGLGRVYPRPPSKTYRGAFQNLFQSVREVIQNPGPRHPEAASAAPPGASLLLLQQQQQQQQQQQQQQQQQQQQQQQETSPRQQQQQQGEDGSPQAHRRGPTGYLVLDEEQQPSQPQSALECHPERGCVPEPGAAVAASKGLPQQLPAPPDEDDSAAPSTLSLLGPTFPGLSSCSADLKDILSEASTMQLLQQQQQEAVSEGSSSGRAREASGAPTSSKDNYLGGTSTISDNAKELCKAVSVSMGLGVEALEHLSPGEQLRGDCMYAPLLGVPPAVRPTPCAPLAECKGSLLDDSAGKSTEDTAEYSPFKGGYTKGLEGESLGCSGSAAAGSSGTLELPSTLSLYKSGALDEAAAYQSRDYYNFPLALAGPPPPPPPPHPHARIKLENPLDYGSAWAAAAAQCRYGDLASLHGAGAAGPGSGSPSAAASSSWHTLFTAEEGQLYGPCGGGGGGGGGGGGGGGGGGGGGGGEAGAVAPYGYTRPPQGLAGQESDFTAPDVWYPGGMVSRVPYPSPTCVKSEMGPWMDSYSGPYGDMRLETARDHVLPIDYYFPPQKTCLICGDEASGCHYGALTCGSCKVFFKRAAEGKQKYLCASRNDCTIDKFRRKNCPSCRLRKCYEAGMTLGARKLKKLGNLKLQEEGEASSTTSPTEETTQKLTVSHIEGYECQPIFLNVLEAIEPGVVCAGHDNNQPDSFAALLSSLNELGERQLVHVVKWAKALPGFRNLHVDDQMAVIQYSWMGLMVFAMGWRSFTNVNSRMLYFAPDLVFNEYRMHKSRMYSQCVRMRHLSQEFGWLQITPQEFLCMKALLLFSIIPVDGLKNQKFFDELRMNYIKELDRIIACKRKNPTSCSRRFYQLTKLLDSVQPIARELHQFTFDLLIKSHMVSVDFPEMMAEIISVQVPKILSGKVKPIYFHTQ
Estrogen receptor beta (Homo sapiens), sequence (Q92731 whole entry, looked up): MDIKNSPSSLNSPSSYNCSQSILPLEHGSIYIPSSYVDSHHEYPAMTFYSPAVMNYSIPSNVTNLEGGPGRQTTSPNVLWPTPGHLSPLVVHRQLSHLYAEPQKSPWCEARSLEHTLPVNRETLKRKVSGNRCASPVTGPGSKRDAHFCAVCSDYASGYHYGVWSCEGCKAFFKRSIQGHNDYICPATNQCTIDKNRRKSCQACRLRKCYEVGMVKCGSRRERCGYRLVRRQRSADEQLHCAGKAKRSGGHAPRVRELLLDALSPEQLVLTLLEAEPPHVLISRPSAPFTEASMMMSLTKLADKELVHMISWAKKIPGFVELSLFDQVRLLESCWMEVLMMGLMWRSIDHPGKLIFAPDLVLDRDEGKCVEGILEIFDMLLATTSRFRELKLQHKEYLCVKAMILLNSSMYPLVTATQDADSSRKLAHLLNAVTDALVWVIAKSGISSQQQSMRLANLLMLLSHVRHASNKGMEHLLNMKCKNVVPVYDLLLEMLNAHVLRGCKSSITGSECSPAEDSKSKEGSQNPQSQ

C1COC1
inactive: Potency [1] | Potency [2] | Potency [3] | Potency [4] | Potency [5] | Potency [6] | Potency [7] | Potency [8] | Potency [9] | Potency [10] | Potency [11] | Potency [12] | Potency [13] | Potency [14] | Potency [15] | outcome [16]

C[C@H]1C[C@H](O)c2ccsc2S1(=O)=O
inactive: Potency [1] | Potency [2] | Potency [3] | Potency [4] | Potency [5] | Potency [6] | Potency [7] | Potency [8] | Potency [9] | Potency [10] | Potency [17] | Potency [11] | Potency [12] | Potency [13] | Potency [18] | Potency [14] | Potency [15] | outcome [16]

COc1ccccc1NC(=O)c1cc2ccccc2cc1O
inactive: Potency [1] | Potency [2] | Potency [3] | Potency [7] | Potency [9] | Potency [15] | outcome [16]
active: Potency [4] 30.6 µM | Potency [5] 43.3 µM | Potency [6] 24.3 µM | Potency [17] 27.3 µM | Potency [19] 17.2 µM | Potency [13] 54.5 µM

O=C(O)CCC(=O)C(=O)O
inactive: Potency [1] | Potency [2] | Potency [3] | Potency [5] | Potency [20] | Potency [6] | Potency [7] | Potency [8] | Potency [9] | Potency [10] | Potency [17] | Potency [11] | Potency [12] | Potency [13] | Potency [14] | Potency [15] | outcome [16]

CC/C=C1/OC(=O)c2ccccc21
inactive: Potency [1] | Potency [2] | Potency [3] | Potency [4] | Potency [6] | Potency [7] | Potency [10] | Potency [11] | Potency [19] | Potency [12] | Potency [13] | Potency [14]

C=CCc1ccccc1OCC(O)CNC(C)C (configuration not stated)
inactive: Potency [1] | Potency [2] | Potency [3] | Potency [4] | Potency [20] | Potency [6] | Potency [7] | Potency [9] | Potency [10] | Potency [17] | Potency [12] | Potency [14]

OC1(c2ccccc2)CCNCC1
inactive: Potency [1] | Potency [2] | Potency [3] | Potency [4] | Potency [6] | Potency [7] | Potency [8] | Potency [9] | Potency [10] | Potency [17] | Potency [11] | Potency [12] | Potency [13] | Potency [14] | outcome [16]

NC1[C@H]2CN(c3nc4c(cc3F)c(=O)c(C(=O)O)cn4-c3ccc(F)cc3F)C[C@@H]12 (some centres not stated)
active: Potency [17] 29.8 µM
inactive: Potency [1] | Potency [2] | Potency [3] | Potency [4] | Potency [20] | Potency [6] | Potency [7] | Potency [10] | Potency [12] | Potency [13] | Potency [14] | Potency [15] | outcome [16]

O=C1NC(=O)c2cc([N+](=O)[O-])ccc21
inactive: Potency [1] | Potency [2] | Potency [3] | Potency [4] | Potency [6] | Potency [7] | Potency [8] | Potency [9] | Potency [10] | Potency [11] | Potency [19] | Potency [12] | Potency [13] | Potency [14] | Potency [15]

O=C1Cc2ccccc2N1c1c(Cl)cccc1Cl
inactive: Potency [1] | Potency [2] | Potency [3] | Potency [6] | Potency [7] | Potency [9] | Potency [10] | Potency [17] | Potency [11] | Potency [14] | Potency [15]
active: Potency [4] 24.3 µM | Potency [19] 54.5 µM | Potency [13] 19.3 µM

CCCCCCCC/C=C\CCCCCCCCCCCC(=O)O
inactive: Potency [1] | Potency [2] | Potency [3] | Potency [4] | Potency [5] | Potency [6] | Potency [7] | Potency [8] | Potency [9] | Potency [10] | Potency [12] | Potency [13] | Potency [14] | Potency [15]

CCn1cc(C(=O)O)c(=O)c2cc(F)c(N3CCNCC3)cc21
inactive: Potency [1] | Potency [2] | Potency [3] | Potency [5] | Potency [20] | Potency [6] | Potency [7] | Potency [9] | Potency [10] | Potency [17] | Potency [11] | Potency [19] | Potency [12] | Potency [13] | Potency [14] | Potency [15] | outcome [16]

Clc1ccc(Nc2nnc(Cc3ccncc3)c3ccccc23)cc1
active: Potency [5] 29.8 µM | Potency [17] 1.19 µM | Potency [19] 13.3 µM
inactive: Potency [1] | Potency [2] | Potency [3] | Potency [20] | Potency [6] | Potency [7] | Potency [10] | Potency [11] | Potency [12] | Potency [14] | Potency [15]

C=C1CCC2CC1C2(C)C (configuration not stated)
inactive: Potency [1] | Potency [2] | Potency [3] | Potency [5] | Potency [6] | Potency [7] | Potency [8] | Potency [9] | Potency [17] | Potency [11] | Potency [19] | Potency [12] | Potency [13] | Potency [14] | Potency [15]

CC1(C)[C@H](C(=O)O)N2C(=O)C[C@H]2S1(=O)=O
inactive: Potency [1] | Potency [2] | Potency [3] | Potency [5] | PLD induction [20] 7.08% [at 7.66 µM] | Potency [6] | Potency [7] | Potency [9] | Potency [10] | Potency [17] | Potency [12] | Potency [13] | Potency [14] | Potency [15]
active: Potency [19] 11.9 µM

CCC1(CO)COCOC1
inactive: Potency [1] | Potency [2] | Potency [3] | Potency [5] | Potency [6] | Potency [7] | Potency [8] | Potency [9] | Potency [10] | Potency [17] | Potency [11] | Potency [19] | Potency [12] | Potency [13] | Potency [14] | Potency [15] | outcome [16]

C[C@]1(Cn2ccnn2)[C@H](C(=O)O)N2C(=O)C[C@H]2S1(=O)=O
inactive: Potency [1] | Potency [2] | Potency [3] | Potency [5] | Potency [20] | Potency [6] | Potency [8] | Potency [9] | Potency [10] | Potency [17] | Potency [12] | Potency [14] | Potency [15] | outcome [16]
